From PubChem BioAssay (EPA / NIEHS)
Calls of active or inactive are those of the source. How the source made its calls: active means hit-call score of the fitted dose curve at least 0.9, where 1 is the maximum; inactive means score below 0.9.

Legend:
Conditions in all cases: mRNA level, 48 h; actives raise or lower the signal
[1] = read-out: Apolipoprotein A-V (APOA5) gene, APOA5 (gene 116519); test: LTEA_HepaRG_APOA5: Life Technologies and Expression Analysis (LTEA) Assay for Apolipoprotein A-V (APOA5) gene using HepaRG (AID 2283474)
How it was run: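 Readout is APOA5 transcript level by qRT-PCR on Fluidigm dynamic arrays, normalized to three housekeeping genes. HepaRG cultures received chemicals for 48 h at up to 100 uM (half-log steps, 0.5% DMSO), with gain or loss scored relative to DMSO.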

[2] = read-out: Apoptosis regulator Bcl-2 (Homo sapiens) (UniProt P10415); test: LTEA_HepaRG_BCL2: Life Technologies and Expression Analysis (LTEA) Assay for Bcl-2 gene using HepaRG (AID 2283475);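 further: BCL2 transcript by TaqMan qRT-PCR normalised to ACTB GAPDH and POLR2A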
How it was run: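 Expression change of BCL2 mRNA in HepaRG after 48 h dosing, quantified by TaqMan qRT-PCR against three endogenous controls. Concentration-response used eight points up to 100 uM, vehicle 0.5% DMSO.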

[3] = read-out: Bcl-2 (BID) gene, BID (gene 637); test: LTEA_HepaRG_BID: Life Technologies and Expression Analysis (LTEA) Assay for Bcl-2 (BID) gene using HepaRG (AID 2283476)
How it was run: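 Gain or loss of BID expression is fitted relative to 0.5% DMSO vehicle. Human HepaRG liver cells received a 48 h chemical exposure over an eight-point concentration range.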

[4] = read-out: Caspase-3 (Homo sapiens) (UniProt P42574); test: LTEA_HepaRG_CASP3: Life Technologies and Expression Analysis (LTEA) Assay for cysteine-aspartic acid protease (CASP3) using HepaRG (AID 2283477)
How it was run: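 Read-out is CASP3 mRNA level by TaqMan qRT-PCR in human HepaRG cells after 48 h chemical exposure. Eight half-log concentrations topping at 100 uM were tested in 0.5% DMSO; gain or loss was fitted relative to DMSO.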

[5] = read-out: Cytochrome P450 (CYP24A1), CYP24A1 (gene 1591); test: LTEA_HepaRG_CYP24A1: Life Technologies and Expression Analysis (LTEA) Assay for Cytochrome P450 (CYP24A1) using HepaRG (AID 2283478)
How it was run: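 HepaRG, 48 h chemical exposure, 8-pt half-log CRC from 100 uM, 0.5% DMSO vehicle, duplicates. Endpoint: CYP24A1 mRNA by Fluidigm TaqMan qRT-PCR, normalized ACTB/GAPDH/POLR2A; gain/loss fit vs DMSO.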

[6] = read-out: Cytochrome P450 (CYP1A2), CYP1A2 (gene 1544); test: LTEA_HepaRG_CYP1A2: Life Technologies and Expression Analysis (LTEA) Assay for Cytochrome P450 (CYP1A2) using HepaRG (AID 2283479)
How it was run: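 CYP1A2 transcript induction or loss, quantified by Fluidigm qRT-PCR against three housekeeping genes, was fitted bidirectionally against 0.5% DMSO controls. Human HepaRG cells received eight half-log concentrations from 100 uM over 48 h.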

[7] = read-out: cysteine-aspartic acid protease (CASP8), CASP8 (gene 841); test: LTEA_HepaRG_CASP8: Life Technologies and Expression Analysis (LTEA) Assay for cysteine-aspartic acid protease (CASP8) using HepaRG (AID 2283480)
How it was run: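 Differentiated HepaRG cells in serum-free induction medium, 48 h exposure, eight-point half-log series from 100 uM in 0.5% DMSO, duplicates. CASP8 mRNA by qRT-PCR, normalized to ACTB, GAPDH, POLR2A; bidirectional fit versus DMSO.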

[8] = read-out: Cytochrome P450 (CYP2B6), CYP2B6 (gene 1555); test: LTEA_HepaRG_CYP2B6: Life Technologies and Expression Analysis (LTEA) Assay for Cytochrome P450 (CYP2B6) using HepaRG (AID 2283481)
How it was run: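 HepaRG cells plated 48 h, switched to serum-free induction medium, then dosed 48 h (8 points, half-log from 100 uM, 0.5% DMSO). RNA isolated; CYP2B6 expression measured by qRT-PCR; gain or loss fitted relative to DMSO.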

[9] = read-out: CYP2C9 (gene 1559); test: LTEA_HepaRG_CYP2C9: Life Technologies and Expression Analysis (LTEA) Assay for CYP2C9 using HepaRG (AID 2283484)
How it was run: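 Differentiated human HepaRG cells in serum-free induction medium were exposed 48 h to chemicals in 8-point half-log series from 100 uM (0.5% DMSO), in duplicate. CYP2C9 mRNA was measured by qRT-PCR, normalized to ACTB/GAPDH/POLR2A, with bidirectional fitting versus DMSO.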

[10] = read-out: CYP2E1 (gene 1571); test: LTEA_HepaRG_CYP2E1: Life Technologies and Expression Analysis (LTEA) Assay for CYP2E1 using HepaRG (AID 2283485)
How it was run: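 Differentiated HepaRG cells were treated in duplicate for 48 h with chemicals in 0.5% DMSO, from 100 uM downward in half-log dilutions. RNA was then analysed by qRT-PCR for CYP2E1 induction or loss.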

[11] = read-out: CYP4A11 (gene 1579); test: LTEA_HepaRG_CYP4A11: Life Technologies and Expression Analysis (LTEA) Assay for CYP4A11 using HepaRG (AID 2283486)
How it was run: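 HepaRG, 48 h chem exposure, 8 conc (100 uM top, half-log), 0.5% DMSO vehicle; qRT-PCR readout, housekeeping-gene normalized; bidirectional curve fit vs DMSO baseline.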

[12] = read-out: Cytochrome P450 3A4 (Homo sapiens) (UniProt P08684); test: LTEA_HepaRG_CYP3A4: Life Technologies and Expression Analysis (LTEA) Assay for CYP3A4 using HepaRG (AID 2283487)
How it was run: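 HepaRG, 48 h exposure, 8-pt CRC from 100 uM (half-log), 0.5% DMSO, duplicates; serum-free induction medium. Readout: CYP3A4 mRNA, qRT-PCR, ACTB/GAPDH/POLR2A normalization. Bidirectional fit vs DMSO.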

[13] = read-out: DNA damage-inducible transcript 3 (DDIT3), DDIT3 (gene 1649); test: LTEA_HepaRG_DDIT3: Life Technologies and Expression Analysis (LTEA) Assay for DNA damage-inducible transcript 3 (DDIT3) using HepaRG (AID 2283488)
How it was run: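 Changes in DDIT3 transcript, in either direction relative to 0.5% DMSO vehicle, were quantified by TaqMan qRT-PCR after 48 h chemical exposure of HepaRG cells at 8 concentrations, maximum 100 uM.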

[14] = read-out: Pro-epidermal growth factor (Homo sapiens) (UniProt P01133); test: LTEA_HepaRG_EGF: Life Technologies and Expression Analysis (LTEA) Assay for Epidermal growth factor (EGF) using HepaRG (AID 2283489)
How it was run: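 HepaRG, 48 h dosing, 100 uM top, half-log x8, 0.5% DMSO. Readout: TaqMan qRT-PCR (Fluidigm array), housekeeping-normalized. Gain or loss of signal fit vs DMSO.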

[15] = read-out: Early growth response protein 1 (EGR1) transcription factor, EGR1 (gene 1958); test: LTEA_HepaRG_EGR1: Life Technologies and Expression Analysis (LTEA) Assay for Early growth response protein 1 (EGR1) transcription factor using HepaRG (AID 2283490)
How it was run: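 Differentiated HepaRG cells in serum-free induction medium exposed 48 hours, duplicate, to 8 half-log concentrations up to 100 uM in 0.5% DMSO. EGR1 mRNA measured by TaqMan qRT-PCR, normalized to ACTB, GAPDH, POLR2A; bidirectional fit versus DMSO.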

[16] = read-out: Ezrin (EZR), EZR (gene 7430); test: LTEA_HepaRG_EZR: Life Technologies and Expression Analysis (LTEA) Assay for Ezrin (EZR) using HepaRG (AID 2283491)
How it was run: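 Read-out is EZR transcript level by qRT-PCR, normalized to three housekeeping genes and fitted bidirectionally against the DMSO control. Human HepaRG cells received test chemicals for 48 h at eight half-log concentrations up to 100 uM in 0.5% DMSO.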

[17] = read-out: Cytochrome P450 3A7 (Homo sapiens) (UniProt P24462); test: LTEA_HepaRG_CYP3A7: Life Technologies and Expression Analysis (LTEA) Assay for CYP3A7 using HepaRG (AID 2283492)
How it was run: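 Human HepaRG liver cells, 48 h post-plating, switched to serum-free induction medium and exposed in duplicate for 48 h. Dosing: 100 uM top, half-log dilutions, 8 points, 0.5% DMSO vehicle. Read-out: CYP3A7 mRNA, gain or loss fitted against DMSO baseline.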

[18] = read-out: CYP3A5 (gene 1577); test: LTEA_HepaRG_CYP3A5: Life Technologies and Expression Analysis (LTEA) Assay for CYP3A5 using HepaRG (AID 2283493)
How it was run: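 mRNA induction or loss of CYP3A5 assessed in HepaRG after 48 h dosing, 100 uM top concentration, duplicate wells; TaqMan qRT-PCR with ACTB, GAPDH, POLR2A normalization; 0.5% DMSO as negative control.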

[19] = read-out: CYP2C8 (gene 1558); test: LTEA_HepaRG_CYP2C8: Life Technologies and Expression Analysis (LTEA) Assay for CYP2C8 using HepaRG (AID 2283483)
How it was run: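 Differentiated HepaRG cells in serum-free induction medium exposed 48 h in duplicate to 8 half-log concentrations from 100 uM in 0.5% DMSO. CYP2C8 mRNA by qRT-PCR normalized to ACTB, GAPDH, POLR2A; bidirectional fit versus DMSO.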

Measured: AC50

Apoptosis regulator Bcl-2 (Homo sapiens), sequence (P10415 whole entry, looked up): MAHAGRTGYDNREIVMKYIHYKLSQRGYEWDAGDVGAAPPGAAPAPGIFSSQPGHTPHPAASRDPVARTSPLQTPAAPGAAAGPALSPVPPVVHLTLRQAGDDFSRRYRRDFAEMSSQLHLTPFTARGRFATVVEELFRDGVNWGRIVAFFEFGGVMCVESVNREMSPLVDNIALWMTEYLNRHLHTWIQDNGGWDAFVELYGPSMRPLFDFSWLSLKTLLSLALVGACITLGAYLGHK
Caspase-3 (Homo sapiens), sequence (P42574 whole entry, looked up): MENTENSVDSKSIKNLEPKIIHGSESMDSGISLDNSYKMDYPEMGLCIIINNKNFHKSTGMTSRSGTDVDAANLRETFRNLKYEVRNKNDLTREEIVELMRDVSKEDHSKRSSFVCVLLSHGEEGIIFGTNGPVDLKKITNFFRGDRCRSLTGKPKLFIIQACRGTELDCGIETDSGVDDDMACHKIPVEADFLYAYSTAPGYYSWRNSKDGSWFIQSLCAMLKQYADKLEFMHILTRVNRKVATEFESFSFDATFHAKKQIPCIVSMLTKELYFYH
Cytochrome P450 3A4 (Homo sapiens), sequence (P08684 whole entry, looked up): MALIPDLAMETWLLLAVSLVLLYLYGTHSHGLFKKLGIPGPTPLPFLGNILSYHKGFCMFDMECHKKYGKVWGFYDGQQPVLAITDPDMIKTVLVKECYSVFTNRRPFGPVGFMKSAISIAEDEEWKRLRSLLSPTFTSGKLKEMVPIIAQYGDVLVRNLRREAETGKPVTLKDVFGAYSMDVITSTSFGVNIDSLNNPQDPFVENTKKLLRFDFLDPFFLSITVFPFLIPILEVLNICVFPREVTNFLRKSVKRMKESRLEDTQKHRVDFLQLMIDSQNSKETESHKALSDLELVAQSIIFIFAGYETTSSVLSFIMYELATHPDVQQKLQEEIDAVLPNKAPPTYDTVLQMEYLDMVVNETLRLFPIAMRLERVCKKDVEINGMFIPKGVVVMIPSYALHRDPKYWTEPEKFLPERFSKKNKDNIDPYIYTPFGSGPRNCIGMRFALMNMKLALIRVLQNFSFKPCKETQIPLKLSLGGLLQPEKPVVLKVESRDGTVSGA
Cytochrome P450 3A7 (Homo sapiens), sequence (P24462 whole entry, looked up): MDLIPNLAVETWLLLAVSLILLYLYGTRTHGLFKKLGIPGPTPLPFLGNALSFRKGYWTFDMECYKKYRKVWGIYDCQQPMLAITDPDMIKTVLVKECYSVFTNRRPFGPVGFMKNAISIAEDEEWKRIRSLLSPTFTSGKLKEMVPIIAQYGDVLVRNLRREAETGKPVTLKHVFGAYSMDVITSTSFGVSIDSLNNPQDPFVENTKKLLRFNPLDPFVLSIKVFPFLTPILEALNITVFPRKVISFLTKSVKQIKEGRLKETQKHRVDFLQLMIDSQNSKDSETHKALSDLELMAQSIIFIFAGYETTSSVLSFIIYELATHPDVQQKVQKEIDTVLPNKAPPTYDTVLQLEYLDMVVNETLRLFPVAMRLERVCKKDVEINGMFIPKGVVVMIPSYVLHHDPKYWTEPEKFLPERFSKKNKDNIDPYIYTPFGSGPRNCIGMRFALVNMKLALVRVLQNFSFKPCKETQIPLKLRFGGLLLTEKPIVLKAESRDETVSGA

CC(C1CC1)C(O)(Cn1cncn1)c1ccc(Cl)cc1 (configuration not stated)
active: [8] 1.06 µM | [10] 49.5 µM | [11] 49.8 µM | [12] 3.9 µM | [13] 72.3 µM | [17] 2.25 µM
not listed: [19]
inactive: all other assays above

C=C(C)[C@H]1Cc2c(ccc3c2O[C@@H]2COc4cc(OC)c(OC)cc4[C@@H]2C3=O)O1
inactive: [3] | [4] | [5] | [7]
active: [1] 12.9 µM | [2] 2.94 µM | [6] 0.679 µM | [8] 0.5 µM | [9] 3.67 µM | [10] 0.591 µM | [11] 0.838 µM | [13] 1.27 µM | [14] 50 µM | [15] 15.7 µM | [16] 1 µM | [18] 11.5 µM

COP(=O)(OC)SCn1c(=O)oc2cc(Cl)cnc21
active: [1] 0.282 µM | [2] 50 µM | [3] 0.00316 µM | [8] 50 µM | [9] 36.9 µM | [11] 36.2 µM | [12] 37.3 µM | [17] 50 µM | [18] 37.8 µM
not listed: [15]
inactive: all other assays above

C#CCC1=C(C)C(OC(=O)C2C(C=C(C)C)C2(C)C)CC1=O (configuration not stated)
active: [8] 12.1 µM | [10] 73.3 µM | [11] 49.8 µM | [14] 11.1 µM
not listed: [15] | [19]
inactive: all other assays above

CCOP(=S)(OCC)OC(Cl)C(Cl)(Cl)Cl (configuration not stated)
active: [8] 24 µM | [12] 50 µM
not listed: [15]
inactive: all other assays above

CSC1=N[C@@](C)(c2ccccc2)C(=O)N1Nc1ccccc1
inactive: [3] | [4] | [5] | [7] | [14] | [18]
active: [1] 33.8 µM | [2] 30.2 µM | [6] 25.4 µM | [8] 30.8 µM | [9] 33.8 µM | [10] 20.9 µM | [11] 27.1 µM | [12] 67.6 µM | [13] 28 µM | [16] 13.1 µM | [17] 25.6 µM

Cc1ccn2nc(S(=O)(=O)Nc3c(F)cccc3F)nc2n1
active: [12] 40.5 µM
not listed: [15]
inactive: all other assays above

O=c1ccc(=O)[nH][nH]1
active: [8] 4.2 µM | [10] 16 µM
not listed: [15]
inactive: all other assays above

CCCCOC(=O)[C@@H](C)Oc1ccc(Oc2ccc(C#N)cc2F)cc1
active: [6] 38.5 µM | [11] 32.4 µM
not listed: [15] | [19]
inactive: all other assays above
